Screening results: PubChem, National Center for Advancing Translational Sciences (NCATS)
KB-3-1 tox = KB-3-1 parental cell cytotoxicity. KB-3-1 viability, CellTiter-Glo ATP luminescence, 72 h. Potency, µM (doses to about 46.1 µM), usual class: cytotoxic. 400,000 compounds, 1.4% hits. AID 1347075; further: nearly all actives have a fitted effect of over 60% in size
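Cells are dispensed, compounds pinned in, plates held at 37 °C for 72 h, then CellTiter-Glo is added and luminescence read after 10 minutes. Cell line: parental KB-3-1 in phenol-red-free DMEM, 10% FBS.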
SW480 rerep = DNA re-replication induction in SW480 cells | SW480 DNA re-replication, Hoechst DNA content imaging, 48 h | Potency, µM (series often up to 46.1 µM), actives largely listed as activators | 340,000 compounds, 1.8% hits; further: nearly all actives have a fitted effect of over 55% in size
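SW480 cells exposed to compounds for 48 hr at 37 C, 5% CO2, then Hoechst-stained 40 min. Nuclear DNA content imaged by fluorescence scanning (405 nm excitation, 500-530 nm emission); re-replication scored as increased high-intensity nuclei.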
HT1080-NT tox = kills 2HG-producing HT-1080-NT fibrosarcoma cells; HT-1080-NT fibrosarcoma viability, CellTiter-Glo ATP luminescence, 48 h; AID 686970; 360,000 compounds, 1.6% hits; Potency, µM (top dose mostly 46.1 µM), usual class: cytotoxic;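 further: NT is the 2HG producing partner of a matched IDH1 knockdown line; nearly all actives have a fitted effect of over 55% in size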
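Viability by CellTiter-Glo luminescence after 48 h compound exposure at 37C of HT-1080-NT cells (750/well, RPMI, 5% FBS). % activity scaled between DMSO wells and medium-only wells, then curve-fitted and categorized by curve class.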
KB-V1 MDR tox = KB-V1 MDR subline cytotoxicity; Potency, µM (titrated, usually from 46.1 µM), usual class: cytotoxic; 400,000 compounds, 3.4% hits; KB-V1 MDR cells viability, CellTiter-Glo, 72 h; further: nearly all actives have a fitted effect of over 60% in size
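Cytotoxicity via CellTiter-Glo luminescence after 72 h compound exposure at 37 degrees C. Cells: drug-selected KB-V1 line, DMEM phenol-red free plus 10% FBS. Compounds tested at multiple concentrations; normalized data fitted to concentration-effect curves.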
MCF10A rerep = DNA re-replication induction in MCF 10a cells; MCF 10A DNA re-replication, Hoechst nuclear intensity, 48 h; Potency, µM (doses to about 46.1 µM), hits mostly activators; 350,000 compounds, 2.9% hits; further: nearly all actives have a fitted effect of over 50% in size
HT1080 IDH1KD tx = HT-1080 IDH1 knockdown cell toxicity (counter line). HT-1080 IDH1 knockdown viability, ATP luminescence, 48 h. Potency, µM (series often up to 46.1 µM), most hits filed as cytotoxic. 360,000 compounds, 2% hits. AID 686971
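IDH1KD HT-1080 cells, 750/well, RPMI + 5% FBS; compound pinned after 2 h settling; 48 h, 37 °C; CellTiter-Glo luminescence; % activity normalised to DMSO and no-cell wells; curves fitted, classed by r2 and efficacy.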
Each line names hits and unclear results; the compound was inactive in the other large screens. This is a sample that favours compounds with a hit; in the whole collection about 7.9% have one here. The call rests on the fitted dose curve; in most records, active means well fitted curve in the direction sought with a large enough effect; inconclusive means small, poorly fitted or top-dose-only effect, or another doubt; inactive means no such curve, though single readings can be large; an effect the other way counts as inactive or inconclusive.

COc1ccc(CC(=O)Nc2c3c(nn2-c2cccc(Cl)c2)CS(=O)(=O)C3)cc1	KB-V1 MDR tox 16µM, HT1080 IDH1KD tx inconclusive
CN1CCN(C2=Cc3ccc(Cl)cc3Sc3ccc(F)cc32)CC1	SW480 rerep 3.98µM, HT1080-NT tox inconclusive, KB-V1 MDR tox inconclusive, MCF10A rerep inconclusive, HT1080 IDH1KD tx inconclusive
COc1ccc(-c2sc3cc4c(cc3c2-c2ccc(OCCN3CCCCC3)cc2)OCO4)cc1	MCF10A rerep inconclusive
CCc1cccc(CC)c1C(O)c1cccnc1 (centres undefined)	none
CCC[C@@H](CN1CCC[C@H]1CN1C(N)=NC[C@@H]1Cc1ccccc1)N1C[C@@H](Cc2ccccc2)N(CCCC2CCCC2)C1=N	none
Nc1nonc1C(=O)OCC(=O)N1CCCCC1	none
COc1ccccc1C(CNC(=O)c1ccc(S(=O)(=O)NCc2ccco2)cc1)N(C)C (centres undefined)	none
COC(=O)C1=C(C)Nc2sc(C(N)=O)c(N)c2C1c1ccncc1 (centres undefined)	SW480 rerep 23µM, MCF10A rerep inconclusive, HT1080 IDH1KD tx inconclusive
O=C(Nc1ccc(Cl)cc1)Nc1nnc(CSc2ccc(Cl)cc2)s1	KB-3-1 tox inconclusive, SW480 rerep inconclusive, KB-V1 MDR tox inconclusive, MCF10A rerep inconclusive
Nc1nc(COC(=O)CCC(=O)c2ccccc2)nc(Nc2ccccc2)n1	none
CC(C)(C#CC(O)(c1ccccc1)c1ccccc1)N1CCCCC1	none
COc1cc2c(cc1OC)C(c1cccs1)N(C(=O)c1ccncc1)CC2 (centres undefined)	KB-3-1 tox inconclusive, SW480 rerep inconclusive, HT1080-NT tox inconclusive, KB-V1 MDR tox inconclusive, MCF10A rerep inconclusive, HT1080 IDH1KD tx 13µM
Cc1ccccc1OCc1nc(-c2ccc(NC(=O)c3ccc4c(c3)OCO4)cc2)no1	SW480 rerep inconclusive, HT1080-NT tox 21µM, KB-V1 MDR tox inconclusive, MCF10A rerep 21µM, HT1080 IDH1KD tx 21µM
N#CC(C#N)=C1CCc2ccccc2N1	none
Cc1cc(C)nc(SC2CC(=O)N(c3ccc(C)c(C)c3)C2=O)n1 (centres undefined)	KB-3-1 tox inconclusive, SW480 rerep inconclusive, HT1080-NT tox inconclusive, KB-V1 MDR tox inconclusive, HT1080 IDH1KD tx 16µM
O=C1C(C=NCc2ccncc2)=C(O)c2ccccc21	none
O=C(Nc1ccc(F)cc1)Nc1nnc(COc2ccccc2F)s1	HT1080-NT tox inconclusive, KB-V1 MDR tox inconclusive, MCF10A rerep inconclusive, HT1080 IDH1KD tx 14.6µM
CC(C)Nc1nc(-c2cccnc2)nc(-c2ccccc2)c1C#N	none
Cc1ccc(NCC(=O)N/N=C\c2ccc([N+](=O)[O-])o2)cc1	HT1080-NT tox inconclusive, KB-V1 MDR tox inconclusive
COc1ccccc1/C=C/C(=O)NCC(=O)N/N=C/c1ccc(C(=O)O)cc1	none
Cc1ccc2cc(/C=C3\N=C(c4ccccc4)OC3=O)c(N3CCOCC3)nc2c1	MCF10A rerep inconclusive
COc1cc(C(=O)Nc2ccc(Br)cc2C(=O)c2cc(OC)c(OC)c(OC)c2)cc(OC)c1OC	KB-3-1 tox inconclusive, SW480 rerep 16µM, HT1080-NT tox inconclusive, KB-V1 MDR tox inconclusive, MCF10A rerep 21µM, HT1080 IDH1KD tx inconclusive
Cc1oc(-c2ccc(Cl)cc2)nc1CN1CCC(C(=O)NCc2ccco2)CC1	SW480 rerep inconclusive, KB-V1 MDR tox 9.2µM
CCSc1nnc(NC(=O)C2CCN(C(=O)c3ccc(F)cc3)CC2)s1	KB-V1 MDR tox 21µM
Cn1c2c(c(=O)n(C)c1=O)C(c1cc(Br)ccc1F)CC(=O)N2 (centres undefined)	none (no result: SW480 rerep, HT1080-NT tox, MCF10A rerep, HT1080 IDH1KD tx)
O=C(Nc1ccccc1Cl)C1CCCN(c2ncnc3c2nc2n3CCCCC2)C1 (centres undefined)	KB-V1 MDR tox 7.3µM, MCF10A rerep inconclusive
CC(=O)OCC1(C)CN(c2ccccc2)N(C(C)=O)C1=O (centres undefined)	HT1080-NT tox 21µM, HT1080 IDH1KD tx inconclusive
Cc1cnccc1CN(C)Cc1cn(C)nc1-c1cccc(Cl)c1	KB-V1 MDR tox inconclusive, MCF10A rerep inconclusive
Cc1cc(NC(=O)C2CCCN(S(=O)(=O)c3cccc4nsnc34)C2)ccc1Br (centres undefined)	none (no result: SW480 rerep, HT1080-NT tox, MCF10A rerep, HT1080 IDH1KD tx)
CC(C)CNC(=O)c1c(N)n(/N=C/c2ccccn2)c2nc3ccccc3nc12	SW480 rerep inconclusive, MCF10A rerep 18µM
CCCCCCCCCCCCCC[N+](C)(C)Cc1ccccc1	KB-3-1 tox 18µM, SW480 rerep 27µM, MCF10A rerep 27µM (no result: HT1080-NT tox, HT1080 IDH1KD tx)
CCOC(=O)C1CCN(C2=NC(=O)/C(=C/c3ccc(O)cc3)S2)CC1	none
COC(=O)C1=CN(C2CC2)C=C(C(=O)OC)C1c1ccc(C(=O)OC)cc1	KB-V1 MDR tox 7.3µM, MCF10A rerep inconclusive
CC(C)(C)OC(=O)N[C@@H](C(=O)OC(C)(C)C)c1ccc2ccccc2c1	none
CN(C)CCNC(=O)c1cccc2nc3c(ccc4ccccc43)nc12	KB-3-1 tox 7.3µM, SW480 rerep inconclusive, HT1080-NT tox inconclusive, KB-V1 MDR tox 21µM, HT1080 IDH1KD tx inconclusive
COC(=O)c1c(NC(=O)c2ccn(C)n2)sc2c1CCC2	none
CS(=O)c1nc(-c2ccc(Br)cc2)cc(-c2ccccc2)c1C#N (centres undefined)	KB-3-1 tox inconclusive, HT1080-NT tox 5.6µM, KB-V1 MDR tox inconclusive, HT1080 IDH1KD tx 3.5µM
N=c1c2c(-c3ccccc3)c(-c3ccccc3)n(Cc3ccco3)c2ncn1Cc1ccccc1	none
Cc1oc(-c2cccc(Cl)c2)nc1CN1CCC(C(=O)NC2CC2)CC1	none
O=C(N/N=C/c1cn(-c2ccccc2)nc1-c1cccnc1)c1cccnc1	none
CC(Oc1ccc(C#N)cc1)C(=O)N1CC=C(c2ccccc2)CC1 (centres undefined)	KB-3-1 tox 16µM, SW480 rerep inconclusive, HT1080-NT tox inconclusive, KB-V1 MDR tox 13µM, MCF10A rerep 16µM, HT1080 IDH1KD tx inconclusive
CCOCCn1cnc2sc(C(=O)NCCCN3CCOCC3)c(C)c2c1=O	none
COc1ccc(C(C)=O)cc1Cn1c(C)c(C(=O)NCc2cccc(C(F)(F)F)c2)sc1=O	KB-3-1 tox inconclusive, KB-V1 MDR tox 18.4µM, HT1080 IDH1KD tx inconclusive (no result: SW480 rerep, MCF10A rerep)
CCOc1ccc(NS(=O)(=O)c2cc(C(=O)NCCN3CCOCC3)ccc2C)cc1	none
CC(C)Oc1cc(NC(=O)CSCC(=O)Nc2cccc(C(F)(F)F)c2)c(Cl)cc1Cl	SW480 rerep inconclusive, KB-V1 MDR tox 13µM, HT1080 IDH1KD tx inconclusive
Cc1cccc(NC(=S)NNc2ncc(C(F)(F)F)cc2Cl)c1	KB-3-1 tox inconclusive, KB-V1 MDR tox 15µM
Cc1cc(NC(=O)CSc2nnc(-c3ccccc3)c(-c3ccccc3)n2)no1	KB-3-1 tox 7.31µM, SW480 rerep 3.66µM, HT1080-NT tox 2.91µM, KB-V1 MDR tox 5.17µM, MCF10A rerep 11.6µM, HT1080 IDH1KD tx 5.17µM
COc1ccc(C(=O)Cn2ccsc2=NC(C)=O)cc1	none
COc1ccc(C2c3ccc4ccccc4c3Oc3ncn(CCO)c(=N)c32)cc1 (centres undefined)	SW480 rerep inconclusive, HT1080-NT tox inconclusive, MCF10A rerep inconclusive, HT1080 IDH1KD tx 11.6µM
C=CCc1c(C)nc(-c2ccccc2)nc1Nc1ccc(O)cc1	KB-3-1 tox 20.6µM, HT1080-NT tox inconclusive, KB-V1 MDR tox 13µM, MCF10A rerep inconclusive, HT1080 IDH1KD tx inconclusive
